According to PubChem BioAssay AID1159580 (chemical genetic matrix, 2015):
“And” between values parts separate entries of the source, which are not always exact repeats. Equal entries are not always repeated. The whole screen tested about 5,500 compounds, of which about 2,000 (36%) were called active. About 18% were inconclusive and are not listed. Rule as the data show it: active = normalized growth mostly below about 0.91 (no sharp cut-off); inconclusive = no clear call, values can overlap the other calls; inactive = mostly above about 0.92. Some of the results follow.

Assay: chemical genetic growth profiling, strain panel (AID 1159580);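 also: tested at 20 µM; growth read once vehicle control cultures reached saturation at 30 °C; 1 = growth at the plate median or of vehicle wells; lower values mean less growth of the strain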
Settings: growth OD

Measured: normalized growth

C=CCc1ccccc1OCC(O)CNC(C)C (stereo unspecified)
inactive: S. cerevisiae deletion strains, locus YJR066W, strain TOR1, hits give low values 0.924 | S. cerevisiae deletion strains, locus YJR075W, strain HOC1, hits give low values 1.01 and 1 | S. cerevisiae deletion strains, locus YKL009W, strain mrt4, hits give low values 1 | S. cerevisiae deletion strains, locus YKL068W, hits give low values 1.01 | S. cerevisiae deletion strains, locus YKL085W, strain MDH1 (second series), hits give low values 1.01 | S. cerevisiae deletion strains, locus YKL085W, strain MDH1, hits give low values 1.01 | S. cerevisiae deletion strains, locus YKL160W, strain elf1, hits give low values 1 | S. cerevisiae deletion strains, locus YKL190W, strain CNB1, hits give low values 1 | S. cerevisiae deletion strains, locus YKR001C, strain vps1, hits give low values 1.03 | S. cerevisiae deletion strains, locus YKR026C, strain gcn3, hits give low values 0.988 | S. cerevisiae deletion strains, locus YKR091W, strain srl3, hits give low values 0.997 | S. cerevisiae deletion strains, locus YLL001W, strain dnm1, hits give low values 1.01 | S. cerevisiae deletion strains, locus YLL026W, hits give low values 0.991 | S. cerevisiae deletion strains, locus YLL041C, strain sdh2, hits give low values 0.992 | S. cerevisiae deletion strains, locus YLR027C, strain aat2, hits give low values 0.99 | S. cerevisiae deletion strains, locus YLR039C, strain RIC1, hits give low values 1.06 | S. cerevisiae deletion strains, locus YLR058C, strain SHM2, hits give low values 1.01 | S. cerevisiae deletion strains, locus YLR102C, strain apc9, hits give low values 1.01 | S. cerevisiae deletion strains, locus YLR113W, strain HOG1, hits give low values 0.983 | S. cerevisiae deletion strains, locus YLR221C, strain rsa3, hits give low values 0.992 | S. cerevisiae deletion strains, locus YLR258W, strain gsy2, hits give low values 0.99 | S. cerevisiae deletion strains, locus YLR262C, strain YPT6 (second series), hits give low values 1.02 | S. cerevisiae deletion strains, locus YLR262C, strain YPT6, hits give low values 1.06 | S. cerevisiae deletion strains, locus YLR268W, strain sec22, hits give low values 1.03 | S. cerevisiae deletion strains, locus YLR320W, strain mms22, hits give low values 0.994 | S. cerevisiae deletion strains, locus YLR330W, strain CHS5, hits give low values 0.988 | S. cerevisiae deletion strains, locus YLR342W, strain FKS1 (second series), hits give low values 0.974 | S. cerevisiae deletion strains, locus YLR342W, strain FKS1, hits give low values 0.995 | S. cerevisiae deletion strains, locus YLR357W, strain rsc2, hits give low values 0.967 | S. cerevisiae deletion strains, locus YLR370C, strain arc18, hits give low values 1.01 | S. cerevisiae deletion strains, locus YLR371W, strain rom2, hits give low values 1.01 | S. cerevisiae deletion strains, locus YLR384C, strain iki3, hits give low values 0.997 | S. cerevisiae deletion strains, locus YLR418C, strain cdc73, hits give low values 1.04 | S. cerevisiae deletion strains, locus YML016C, strain PPZ1, hits give low values 1 | S. cerevisiae deletion strains, locus YML032C, strain rad52, hits give low values 1.01 | S. cerevisiae deletion strains, locus YML120C, strain ndi1, hits give low values 0.994 | S. cerevisiae deletion strains, locus YML124C, strain tub3, hits give low values 1.01 | S. cerevisiae deletion strains, locus YMR058W, strain fet3, hits give low values 1 | S. cerevisiae deletion strains, locus YMR078C, strain ctf18, hits give low values 1.01 | S. cerevisiae deletion strains, locus YMR125W, strain sto1, hits give low values 0.993 | S. cerevisiae deletion strains, locus YMR129W, hits give low values 1 | S. cerevisiae deletion strains, locus YMR205C, strain PFK2, hits give low values 0.98 | S. cerevisiae deletion strains, locus YMR223W, strain ubp8, hits give low values 1 | S. cerevisiae deletion strains, locus YMR231W, strain pep5, hits give low values 0.995 | S. cerevisiae deletion strains, locus YMR263W, strain SAP30, hits give low values 1.01 | S. cerevisiae deletion strains, locus YMR307W, strain GAS1, hits give low values 1.02 | S. cerevisiae deletion strains, locus YNL067W, strain RPL9B, hits give low values 1.01 | S. cerevisiae deletion strains, locus YNL071W, strain lat1, hits give low values 1 | S. cerevisiae deletion strains, locus YNL128W, strain TEP1, hits give low values 1.01 and 0.998 | S. cerevisiae deletion strains, locus YNL153C, strain GIM3, hits give low values 1 | S. cerevisiae deletion strains, locus YNL175C, strain NOP13, hits give low values 0.973 | S. cerevisiae deletion strains, locus YNL183C, strain NPR1, hits give low values 0.924 | S. cerevisiae deletion strains, locus YNL209W, strain ssb2, hits give low values 1.01 | S. cerevisiae deletion strains, locus YNL224C, strain SQS1, hits give low values 0.972 | S. cerevisiae deletion strains, locus YNL233W, strain BNI4, hits give low values 0.982 | S. cerevisiae deletion strains, locus YNL248C, strain rpa49, hits give low values 1.01 | S. cerevisiae deletion strains, locus YNL250W, strain rad50, hits give low values 1.01 | S. cerevisiae deletion strains, locus YNL271C, strain bni1, hits give low values 1.01 | S. cerevisiae deletion strains, locus YNL298W, strain CLA4, hits give low values 1.02 | S. cerevisiae deletion strains, locus YNL307C, strain MCK1, hits give low values 1.03 | S. cerevisiae deletion strains, locus YNL322C, strain KRE1 (second series), hits give low values 0.991 | S. cerevisiae deletion strains, locus YNL322C, strain KRE1, hits give low values 1 | S. cerevisiae deletion strains, locus YNR049C, strain mso1, hits give low values 0.988 | S. cerevisiae deletion strains, locus YNR052C, strain pop2, hits give low values 1.01 | S. cerevisiae deletion strains, locus YOL006C, strain TOP1, hits give low values 1.05 | S. cerevisiae deletion strains, locus YOL012C, strain htz1 0.911 | S. cerevisiae deletion strains, locus YOL147C, strain pex11, hits give low values 1.01 | S. cerevisiae deletion strains, locus YOR001W, strain rrp6, hits give low values 0.997 | S. cerevisiae deletion strains, locus YOR061W, strain CKA2, hits give low values 1.01 | S. cerevisiae deletion strains, locus YOR069W, strain VPS5, hits give low values 1.01 | S. cerevisiae deletion strains, locus YOR070C, strain gyp1, hits give low values 0.997 | S. cerevisiae deletion strains, locus YOR080W, strain dia2, hits give low values 0.993 | S. cerevisiae deletion strains, locus YOR083W, strain WHI5 (second series), hits give low values 0.978 | S. cerevisiae deletion strains, locus YOR083W, strain WHI5, hits give low values 1.01 | S. cerevisiae deletion strains, locus YOR106W, strain vam3, hits give low values 1.05 | S. cerevisiae deletion strains, locus YOR136W, strain idh2, hits give low values 1 | S. cerevisiae deletion strains, locus YOR144C, strain elg1, hits give low values 1 | S. cerevisiae deletion strains, locus YOR184W, strain ser1, hits give low values 1.03 | S. cerevisiae deletion strains, locus YOR231W, strain MKK1, hits give low values 0.983 | S. cerevisiae deletion strains, locus YOR265W, strain rbl2, hits give low values 1 | S. cerevisiae deletion strains, locus YOR270C, strain vph1, hits give low values 1.07 | S. cerevisiae deletion strains, locus YOR290C, strain snf2, hits give low values 0.923 | S. cerevisiae deletion strains, locus YOR316C, strain cot1, hits give low values 1.01 | S. cerevisiae deletion strains, locus YPL051W, strain arl3, hits give low values 1.01 | S. cerevisiae deletion strains, locus YPL055C, strain LGE1, hits give low values 1 | S. cerevisiae deletion strains, locus YPL078C, strain atp4, hits give low values 1.01 | S. cerevisiae deletion strains, locus YPL106C, strain sse1, hits give low values 0.987 | S. cerevisiae deletion strains, locus YPL240C, strain hsp82, hits give low values 1.01 | S. cerevisiae deletion strains, locus YPL241C, strain CIN2, hits give low values 0.997 | S. cerevisiae deletion strains, locus YPL256C, strain CLN2, hits give low values 0.981 | S. cerevisiae deletion strains, locus YPR119W, strain clb2, hits give low values 1.01 | S. cerevisiae deletion strains, locus YPR141C, strain kar3, hits give low values 1.02 | S. cerevisiae deletion strains, locus YPR163C, strain tif3, hits give low values 1.01 | S. cerevisiae deletion strains, locus YPR167C, strain met16, hits give low values 1.01 | S. cerevisiae deletion strains, strain wtn01, hits give low values 1.01 | S. cerevisiae strains, strain wild type, hits give low values 1
